Results taken from PubChem BioAssay (NCATS).
Results filed as inconclusive are left out. Activity calls are given as the source filed them. Calls come from the whole dose curve; as a rule, active = well fitted curve in the direction sought with a large enough effect; inconclusive = small, poorly fitted or top-dose-only effect, or another doubt; inactive = no such curve, though single readings can be large; an effect the other way counts as inactive or inconclusive.

How the values were obtained:
[1] = Cellular Toxicity (caspase-3) Hek293 (AID 664); details: HEK293 caspase-3 activation, DMSO = 0%, 100 µM tamoxifen = 100%; at 92.2 µM (top of the series);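 note: cells exposed to compound for 16 h at 37 °C before readout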
Summary of the method: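 Concentration-response qHTS: caspase 3/7 activation measured by luminescent aminoluciferin substrate cleavage after 16 h compound exposure of Hek 293 cells. AC50 from Hill equation, with DMSO as basal and 100 uM tamoxifen as 100%.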

[2] = Cellular Toxicity (caspase-3) N2a (AID 665); details: Potency: caspase-3 activation;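 note: compound exposure lasted 16 h at 37 °C before readout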
Summary of the method: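 Caspase-3/7 activation measured as luminescence from Caspase-Glo reagent (1 h, room temperature) after 16 h compound exposure of mouse N2a cells. AC50 values from Hill-equation concentration-response, scaled between DMSO and 10 uM staurosporine.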

[3] = Cellular Toxicity (caspase-3) NIH 3T3 (AID 666);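 note: 0% = DMSO basal and 100% = 100 µM tamoxifen stimulation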
Summary of the method: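 Caspase-Glo 3/7 luminescence reported caspase activation in 1000 NIH 3T3 cells/well after 16 h compound exposure at 37 C. DMSO set basal and 100 uM tamoxifen set 100% stimulation; concentration-response modeled with the Hill equation for AC50.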

[4] = Cellular Toxicity (caspase-3) Renal Proximal Tubule (AID 667);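 note: cells exposed to compound for 16 hours at 37 °C before detection; 0% = DMSO basal and 100% = 10 µM staurosporine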
Summary of the method: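 Luminescent caspase 3/7 signal from peptide-aminoluciferin cleavage measures apoptosis in freshly isolated rat kidney proximal tubule cells after 16 h compound exposure. Concentration-response data are normalized to DMSO and 10 uM staurosporine, and AC50 values come from Hill equation fits.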

[5] = biological target: Cytochrome P450 3A4 (Homo sapiens) (UniProt P08684); assay: qHTS Assay for Inhibitors and Substrates of Cytochrome P450 3A4 (AID 884); note: % is set by controls: 0 for no effect and ±100 for the full control effect; nearly all actives have a fitted effect of over 50% in size
Summary of the method: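 Luminescent readout of luciferin produced by CYP3A4 (20 nM) dealkylation of Luciferin-PPXE, 25 uM (its KM). NADPH-driven reaction ran 60 min at RT after 10 min compound preincubation; data scaled to 57 uM ketoconazole as 100% inhibition.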

[6] = Cell Viability - LYMP2-001 (AID 921);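 note: 0% = DMSO only and full inhibition = tetraoctylammonium bromide control wells; nearly all actives have a fitted effect of over 70% in size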
Summary of the method: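 CellTiter-Glo luminescence (intracellular ATP) after 24 hr compound exposure at 37 C, 2500 lymphoblastoid cells/well in complete medium. AC50 fitted with standard Hill equation; tetraoctylammonium bromide positive control.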

[7] = MultiTox-Fluor Cytotoxicity Assay - LYMP1-001 - Dead Cells (AID 946)
Summary of the method: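 Seed 2500 LYMP1-001 cells/well, incubate 5 hr at 37 C; add compound, 16 hr at 37 C; add MultiTox-Fluor reagent, 60 min RT; read dead-cell fluorescence Ex/Em=485/520. Normalize to DMSO and 15 uM tetraoctylammonium bromide.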

[8] = MultiTox-Fluor Cytotoxicity Assay - LYMP1-001 - Live Cells (AID 947);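 note: 0% = DMSO only and full inhibition = tetraoctylammonium bromide control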
[9] = Cell Viability - LYMP1-002 - Assay at 16 hr (AID 948);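 note: 0% = DMSO alone and full effect = 92 µM tetraoctylammonium bromide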
Summary of the method: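 LYMP1-002 human lymphoblastoid cells, 2500/well; 5 hr 37 C; cpd 16 hr 37 C; CellTiter-Glo 30 min RT; luminescence (ATP). Concentration-response, Hill-fit AC50. Pos ctrl tetraoctylammonium bromide.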

[10] = MultiTox-Fluor Cytotoxicity Assay - LYMP1-002 - Live Cells (AID 955);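 note: cells exposed to compound for 16 hours; % is set by controls: 0 for no effect and ±100 for the full control effect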
Summary of the method: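 After 16 h compound exposure at 37 C, live LYMP1-002 lymphoblastoid cells (2500/well) were quantified by cleavage of cell-permeant GF-AFC substrate, read at 405/510 nm after 60 min. Concentration-response fitted with Hill equation for AC50.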

[11] = MultiTox-Fluor Cytotoxicity Assay - LYMP1-002 - Dead Cells (AID 960); note: nearly all actives have a fitted effect of over 60% in size
Summary of the method: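 Dead-cell fluorescence (Ex/Em 485/520) after 16 h compound exposure at 37 C of LYMP1-002 lymphoblastoid cells in complete medium; AC50 by Hill equation, with data scaled between DMSO and 15 uM tetraoctylammonium bromide.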

[12] = MultiTox-Fluor Cytotoxicity Assay - LYMP1-003 - Dead Cells (AID 961); note: nearly all actives have a fitted effect of over 70% in size
Summary of the method: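 LYMP1-003 lymphoblastoid, 2500 cells/well, 5 hr settle then 16 hr cpd at 37 C; MultiTox-Fluor reagent 60 min RT; Ex/Em 485/520 dead-cell signal; norm. DMSO = 0%, 15 uM tetraoctylammonium bromide = 100%; Hill AC50.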

[13] = MultiTox-Fluor Cytotoxicity Assay - LYMP1-003 - Live Cells (AID 962);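 note: cells exposed to compound for 16 hours at 37 °C; 0% = DMSO only and full loss = 92 µM tetraoctylammonium bromide; cytotoxic hits lower the live-cell protease signal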
Summary of the method: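 Live-cell protease activity (GF-AFC substrate, 405/510 nm, 60 min at room temperature) after 16 h, 37 C compound exposure of human lymphoblastoid LYMP1-003 cells; concentration-response fitted to the Hill equation for AC50.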

[14] = Cell Viability - LYMP1-003 - Assay at 24 hr (AID 963);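 note: plate controls were DMSO only for no effect and tetraoctylammonium bromide positive control for full effect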
Summary of the method: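 Concentration-response qHTS: ATP loss measured by CellTiter-Glo luminescence after 24 h compound exposure at 37 C. Cells were LYMP1-003 human lymphoblastoid, 2500 per well. AC50 derived via standard Hill equation modeling.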

[15] = Cell Viability - LYMP1-003 - Assay at 40 hr (AID 964); note: % is set by controls: 0 for no effect and ±100 for the full control effect; nearly all actives have a fitted effect of over 60% in size
Summary of the method: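 Viability is taken as cellular ATP, read by CellTiter-Glo luminescence after 40 h of compound exposure at 37 C. Cells: human lymphoblastoid line LYMP1-003 at 2500/well; AC50 values derived by Hill-equation fitting of concentration-response data.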

[16] = Cell Viability - LYMP2-003 (AID 965);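 note: cells exposed to compounds for 24 h before reading; 0% = DMSO only and full effect = 92 µM tetraoctylammonium bromide; nearly all actives have a fitted effect of over 50% in size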
Summary of the method: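 CellTiter-Glo luminescence (cellular ATP) after 24 h compound exposure at 37 C in complete medium; 2500 cells/well, 5 h settling beforehand. Concentration-response fitted to standard Hill equation for AC50. Tetraoctylammonium bromide served as positive control.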

[17] = Cell Viability - LYMP2-004 (AID 966);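 note: plate controls were DMSO only for no effect and tetraoctylammonium bromide control for full effect; nearly all actives have a fitted effect of over 65% in size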
Summary of the method: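 AC50 values come from Hill modelling of concentration-dependent loss of intracellular ATP, measured by CellTiter-Glo luminescence. Human LYMP2-004 lymphoblastoid cells (2500/well) were exposed to compound for 24 h at 37 C.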

[18] = Cell Viability - LYMP2-005 (AID 967);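 note: plate controls were DMSO only for no effect and 92 µM tetraoctylammonium bromide control for full effect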
Summary of the method: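 Steps: seed 2500 LYMP2-005 cells/well, incubate 5 h at 37 C, add compound, incubate 24 h at 37 C, add CellTiter-Glo, wait 30 min at RT, read luminescence. Concentration-response data fitted to Hill equation for AC50.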

[19] = Cell Viability - LYMP2-009 (AID 968);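 note: 0% = DMSO alone and the full-kill end = tetraoctylammonium bromide at 92 µM; nearly all actives have a fitted effect of over 55% in size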
[20] = Cell Viability - LYMP2-011 (AID 969);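 note: 0% = DMSO only and full inhibition = 92 µM tetraoctylammonium bromide; nearly all actives have a fitted effect of over 60% in size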
Summary of the method: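 Cytotoxicity qHTS with ATP content as read-out: lymphoblastoid cells (2500/well) exposed to compound for 24 h at 37 C, then luciferase luminescence measured. Concentration-response data fitted with the standard Hill equation to give AC50.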

[21] = Cell Viability - LYMP2-013 (AID 970);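 note: 0% = DMSO only and full inhibition = tetraoctylammonium bromide control; nearly all actives have a fitted effect of over 55% in size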
Summary of the method: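 qHTS cytotoxicity: ATP-dependent luminescence (CellTiter-Glo, 30 min room temperature) read after 24 h compound exposure at 37 C of 2500 LYMP2-013 lymphoblastoid cells per well. Concentration-response fitted with Hill equation to give AC50.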

[22] = Cell Viability - LYMP2-015 (AID 971);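 note: 0% = DMSO only and full effect = 92 µM tetraoctylammonium bromide; nearly all actives have a fitted effect of over 55% in size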
Summary of the method: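 Cytotoxicity readout: decrease in intracellular ATP (CellTiter-Glo luminescence) in 2500 LYMP2-015 lymphoblastoid cells/well after 24 h compound exposure at 37 C. Concentration-response data fitted with the standard Hill equation to give AC50.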

[23] = Cell Viability - LYMP2-017 (AID 972); note: % is set by controls: 0 for no effect and ±100 for the full control effect; nearly all actives have a fitted effect of over 55% in size
Summary of the method: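 CellTiter-Glo luminescence (cellular ATP, 30 min RT) measured cytotoxicity after 24 hr compound treatment at 37 C. Cells were a human lymphoblastoid line, LYMP2-017, plated at 2500/well and incubated 5 hr first; concentration-response fitted with Hill equation for AC50.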

Chain of Cytochrome P450 3A4 (Homo sapiens) (P08684 whole entry, looked up): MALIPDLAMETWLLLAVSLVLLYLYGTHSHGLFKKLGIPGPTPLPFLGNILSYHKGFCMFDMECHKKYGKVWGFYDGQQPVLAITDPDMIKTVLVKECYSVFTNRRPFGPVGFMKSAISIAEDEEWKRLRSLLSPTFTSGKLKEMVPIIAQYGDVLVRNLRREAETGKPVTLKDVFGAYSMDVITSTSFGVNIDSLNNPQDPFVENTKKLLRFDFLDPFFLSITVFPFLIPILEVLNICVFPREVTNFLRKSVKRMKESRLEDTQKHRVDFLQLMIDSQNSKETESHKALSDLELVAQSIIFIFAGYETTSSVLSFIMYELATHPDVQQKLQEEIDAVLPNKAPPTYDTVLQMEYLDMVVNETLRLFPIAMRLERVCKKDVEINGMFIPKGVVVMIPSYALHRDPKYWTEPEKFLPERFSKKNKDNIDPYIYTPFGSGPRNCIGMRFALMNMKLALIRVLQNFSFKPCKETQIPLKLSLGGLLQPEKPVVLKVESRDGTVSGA

CCCCCC/C(C=O)=C\c1ccccc1
inactive: caspase-3 activation [1] 2.43% | Potency [2] | Potency [3] | outcome [4] | Potency [5] | Potency [6] | Potency [7] | Potency [8] | Potency [9] | Potency [10] | Potency [11] | Potency [12] | Potency [13] | Potency [14] | Potency [15] | Potency [16] | Potency [17] | Potency [18] | Potency [19] | Potency [20] | Potency [21] | Potency [22] | Potency [23]
